Screens deposited in PubChem by National Center for Advancing Translational Sciences (NCATS).
uPA surface inh – cell surface uPA generation inhibition; cell surface uPA generation assay, qHTS; Potency, µM (series often up to 38.3 µM), inactives show top-dose activity change, negative = inhibition, hits mostly inhibitors; actives 0.31% (n = 330,000); active means well fitted inhibition curve with a large enough effect; inconclusive means small, poorly fitted or top-dose-only effect; inactive means no such curve, though single readings can be large or run the other way; tested in mouse RAW 264.7 cells; further: potency means the concentration at half of the fitted maximal effect; nearly all actives have a fitted effect of over 55% in size
HT1080 IDH1KD tx – kills HT-1080 cells with IDH1 knockdown; actives 2% (n = 360,000); AID 686971; Potency, µM (series often up to 46.1 µM), inactives show at the top dose activity, negative = toxicity, hits mostly cytotoxic; HT-1080 IDH1 knockdown viability, ATP luminescence, 48 h;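 further: potency means the concentration at half of the fitted maximal effect; 0% = DMSO wells and -100% = cell-free medium wells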
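Using the IDH1-knockdown HT-1080 line run in the same batch and compound series as the NT line, viability after 48 h at 37 °C was determined by CellTiter-Glo luminescence and expressed as % activity.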
IL-1B inflam inh – blocks inflammasome-driven IL-1 beta release; THP-1 LPS/ATP IL-1B secretion, AlphaLISA, 16 h; stronger effect = lower value; activity change, % at 57.5 µM; actives 4.7% (n = 360,000); AID 743279; in the data active means activity change below about -50%; inconclusive means mostly about -30% to -49%
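Secreted IL-1B measured by AlphaLISA bead assay after 16 h compound exposure of THP-1 cells; compounds (final up to 57.5 uM) added 1 h before LPS (250 ng/mL) and ATP (1.25 mM) stimulation; lower signal means less secretion.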
HT1080-NT tox – kills 2HG-producing HT-1080-NT fibrosarcoma cells | HT-1080-NT fibrosarcoma viability, CellTiter-Glo ATP luminescence, 48 h | actives 1.6% (n = 360,000) | Potency, µM (titrated, usually from 46.1 µM), for the others: at the top dose activity, negative = less viability, actives largely listed as cytotoxic | AID 686970;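 further: NT is the 2HG producing partner of a matched IDH1 knockdown line; potency means the concentration at half of the fitted maximal effect; 0% = DMSO-treated cells and -100% = media-only wells without cells; nearly all actives have a fitted effect of over 55% in size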
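Read-out is CellTiter-Glo luminescence after 10 minutes at room temperature, following 48 hours' compound treatment of HT-1080-NT cells (750 cells/well, RPMI, 5% FBS, 37 degrees C).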
TDP1 cell CPT – growth inhibition of DT40 Tdp1-/-;hTDP1 cells with camptothecin (screen for TDP1 inhibitors) | chicken DT40 Tdp1-/-;hTDP1 cells + 20 nM CPT, ATP luminescence, 48 h | Potency, µM (series often up to 46.2 µM), for the others: at the highest dose activity change, negative = growth inhibition, hits mostly inhibitors | AID 686979 | actives 12% (n = 420,000); further: potency means the concentration at half of the fitted maximal effect; nearly all actives have a fitted effect of over 55% in size
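Cell growth measured by CellTiter-Glo luminescence after a minimum 48 h, 37 C compound exposure with 20 nM CPT in Tdp1-knockout DT40 cells stably expressing hTDP1, seeded 400/well; qHTS titration format.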
DT40 TDP1 no CPT – qHTS for Inhibitors of human tyrosyl-DNA phosphodiesterase 1 (TDP1): qHTS in cells in absence of CPT; Potency, µM (doses to about 46.2 µM), for the others: top-dose activity change, negative = growth inhibition, hits mostly inhibitors; actives 15% (n = 420,000); DT40 Tdp1-/- hTDP1 cells, no CPT, ATP luminescence, 48 h; further: potency means the concentration at half of the fitted maximal effect; nearly all actives have a fitted effect of over 55% in size
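Compound effects on proliferation are scored in DT40 Tdp1-/-;hTDP1 cells in the absence of CPT. ATP levels (CellTiter-Glo luminescence) are recorded after a ≥48 hr, 37 °C incubation.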
* hit, by the source's call; u = inconclusive; x = no result given; ! = repeats disagree; [ ] = another dose, or the depositor's remark. Most compounds without a hit are left out; they make up all but 19% or so of the library. Unless noted, the call rests on the fitted dose curve; in most records, active means well fitted curve in the direction sought with a large enough effect; inconclusive means small, poorly fitted or top-dose-only effect, or another doubt; inactive means no such curve, though single readings can be large; an effect the other way counts as inactive or inconclusive. Unless noted, on the % scale 0 is the no-effect control and ±100 the full control effect.

SMILES	uPA surface inh	HT1080 IDH1KD tx	IL-1B inflam inh	HT1080-NT tox	TDP1 cell CPT	DT40 TDP1 no CPT
Cc1ccc(S(=O)(=O)N/N=C\c2ccc([N+](=O)[O-])o2)cc1	u	-27%	-60*	4%	15µM*	16µM*
CN(C)C(CNC(C(=O)Nc1ccc([N+](=O)[O-])cc1Br)c1ccccc1)c1ccccc1 (stereo not drawn)	-6%	23µM*	-73*	23µM*	u	u
O=C(c1cnn2c(C(F)(F)F)cc(-c3ccc(F)cc3)nc12)N1CCc2ccccc2C1	u	4%	-26	0%	u	21µM*
CCOc1ccc(C2=Nn3c(nnc3-c3ccc(OC)cc3)SC2)cc1	-13%	6.5µM*	20	u	2.1µM*	2.6µM*
CCN(C(=O)CSc1ccc(S(=O)(=O)N2CCOCC2)cn1)c1ccccc1	11%	-13%	-21	4%	u	16µM*
COc1ccc(CCNC(=O)c2ccc(F)c(S(=O)(=O)N3CCCCC3)c2)cc1	x	-21%	22	-15%	u	23µM*
CC(C)CC(c1nnnn1Cc1ccc2c(c1)OCO2)N1CCC(C(N)=O)CC1 (stereo not drawn)	-2%	8%	11	19%	-5%	-2%
CN(c1ccc(C(=O)NCCSCc2ccc(Cl)cc2)cc1)S(=O)(=O)c1ccccc1	-3%	5%	-10	7%	16µM*	16µM*
CCOc1ccc(NC(=O)c2sc3nc4c(c(-c5ccccc5)c3c2N)C(=O)CC(C)(C)C4)cc1	x	x	x	x	u	-19%
c1cc2c(cc1C1CCCCC1)c1c3n2CCCNC3CCC1 (stereo not drawn)	16%	21µM*	-83*	16µM*	7.3µM*	6.5µM*
Cc1ccc2cc(C#N)c(NCCNC(=O)C3CC3)nc2c1C	-4%	-7%	u	-3%	15µM*	7.3µM*
Cc1ccc(NC(=O)CCN2CCN(C/C=C/c3ccccc3)CC2)cc1C	-6%	-14%	-53*	-5%	u	u
CC(=O)NC(=S)Nc1ccc(NC(=O)c2cccs2)cc1	4%	-1%	-7	-2%	-13%	u
O=C1NC(=O)/C(=C/c2ccc(-c3cc(C(=O)O)ccc3Cl)o2)S1	-9%	-21%	-11	-27%	1%	-16%
CSc1ncccc1C(=O)Nc1ccc2nc(C)sc2c1	-8%	15%	-27	30%	-23%	-2%
COC(=O)c1ccc2nc(-c3ccc(F)cc3)c(Cc3ccccc3OC)n2c1	x	9%	24	13%	21µM*	18µM*
COc1ccc(S(=O)(=O)N2CCN(c3nc(-c4cccs4)nc4ccccc34)CC2)cc1OC	x	x	x	x	-23%	u
O=C(Nc1nc(-c2ccc3c(c2)OCO3)cs1)C1CC1	u	10%	-1	15%	2.3µM*	2.3µM*
CCC(CO)Nc1ccn2nc(-c3cccs3)cc2n1 (stereo not drawn)	x	0%	-50*	22%	-21%	-26%
CN(CC(=O)Nc1cccc(F)c1)C(=O)CN1C(=O)NC2(CCCCC2)C1=O	-3%	-2%	3	-1%	u	21µM*
O=C(COC(=O)c1ccccc1NC(=O)c1ccccc1)c1ccc([N+](=O)[O-])cc1	8%	-6%	6	2%	23µM*	u
CC(C)CCNC(=O)NC(=O)CSc1ncccn1	8%	15%	6	16%	3%	5%
Cc1ccc(NC(=O)Cc2csc(-c3ccccc3)n2)cc1F	2%	u	-80*	-24%	7%	u
O=C(CN1C(=O)c2cccnc2Oc2ccc(Cl)cc21)NCCCN1CCCCC1	x	x	x	x	-1%	3%
N#C/C(=C\c1ccc([N+](=O)[O-])o1)C(=O)Nc1ccc(F)cc1	-1%	u	-90*	u	1.3µM*	2.3µM*
SMILES	uPA surface inh	HT1080 IDH1KD tx	IL-1B inflam inh	HT1080-NT tox	TDP1 cell CPT	DT40 TDP1 no CPT
COc1ccccc1C/C(N)=N/OC(=O)c1ccc(C)c([N+](=O)[O-])c1	x	10µM*	9	-2%[9.24 µM]	u	u
O=C(O)Cc1coc2ccc3ccccc3c12	2%	-3%	-7	-13%	-1%	-23%
COC(=O)N1CCc2c(sc(NC(=O)C3=COCCO3)c2C#N)C1	-8%	3.7µM*	4	4.6µM*	1.3µM*	0.92µM*
CN(C(=O)c1ccc2c(c1)N(Cc1cccc(Cl)c1)C(=O)c1ccccc1S2(=O)=O)C1CCCCC1	x	x	x	x	21µM*	u
O=C1C=C(c2cc3ccccc3s2)C[C@@H](c2ccc(F)cc2)C1	17%	15%	-14	16%	u	u
Cc1nn(C)c2c1c(C(F)(F)F)cc(=O)n2Cc1ccc(Br)cc1F	x	x	x	x	-3%	0%
NC(=O)NC(CC(=O)NCc1ccc2c(c1)OCO2)c1ccccc1Cl (stereo not drawn)	5%	2%	12	-12%	2%	-5%
COc1cc2c(cc1N)-c1ccc(N)cc1C2=O	x	-3%	-64*	3%	u	16µM*
C/C(Cl)=C/Cn1c(SC(C)C)nc2c1c(=O)[nH]c(=O)n2C	-9%	-1%	14	0%	u	16µM*
C=C(C)Cn1c(SCC(=O)c2ccc(Br)cc2)nc2sc3c(c2c1=O)CCCC3	x	x	x	x	5%	0%
CCN(CC)C(=O)Cn1cc(C(=O)C(=O)Nc2ccc3c(c2)OCCO3)c2ccccc21	-11%	u	u	u	18µM*	23µM*
O=C(CCn1c(=O)[nH]c2ccccc21)NCC1Cc2cc(Cl)cc(-c3ccncc3)c2O1 (stereo not drawn)	x	x	x	x	4%	-27%
COc1ccc(N2CCN(C(c3cccs3)C(C)NC(=O)C(=O)N3CCCC3)CC2)cc1 (stereo not drawn)	3%	5%	26	24%	16µM*	u
Cn1c(=O)n(C)c2cc(N3CCOCC3)c(NC(=O)c3ccccc3Br)cc21	x	x	x	x	u	-38%
O=C(Nc1ccc(Cl)cc1)C(Cl)C(=O)c1ccccc1 (stereo not drawn)	-2%	u	u	-12%	9.2µM*	13µM*
O=C1ON=C(c2ccccc2)/C1=C\c1ccco1	17%	12%	5	10%	-14%	-5%
